High-throughput results as filed in PubChem BioAssay.
miR122 inh – miR-122 sensor activation. activation, % at 12.5 µM. 0.14% of 340,000 active. AID 623901. Huh7 psiCHECK-miR122 Renilla luciferase sensor, 48 h;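 active means mean activation of 30% or more, with every replicate also reaching 30%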;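 further: 0% = median of neutral control wells and 100% = median of positive control wells; higher luciferase signal means stronger suppression of miR-122 activity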
Starred values were filed as active, the others as inactive. Shown is part of a subset that was picked to be rich in hits.

SMILES	miR122 inh
C[C@@H]1CN([C@@H](C)CO)C(=O)c2cc(C#CCN(C)C)cnc2O[C@@H]1CN(C)C(=O)Cc1ccncc1	6
C[C@@H]1CN([C@@H](C)CO)C(=O)c2cc(Br)cnc2O[C@H]1CN(C)Cc1cccc(F)c1	3
CO[C@H]1CN(C)C(=O)c2cc(NC(C)=O)ccc2OC[C@@H](C)N(C(=O)c2ccccc2)C[C@H]1C	-2
COc1ccc(-c2cnc3c(c2)C(=O)N([C@H](C)CO)C[C@@H](C)[C@@H](CN(C)C(=O)C2CCOCC2)O3)cc1	-3
C[C@@H]1CN([C@@H](C)CO)S(=O)(=O)c2ccc(-c3ccccc3)cc2O[C@@H]1CN(C)C(=O)CC1CC1	7
C/C=C/c1ccc2c(c1)O[C@@H](CN(C)C(=O)Cc1ccccn1)[C@H](C)CN([C@H](C)CO)S2(=O)=O	2
O=C1/C(=C/c2ccncc2)CCC/C1=C\c1ccncc1	78*
CCCN(C)C[C@@H]1Oc2ncc(-c3ccccc3OC)cc2C(=O)N([C@H](C)CO)C[C@H]1C	9
CN(C)c1ccc(/C=C/c2ccc3ccccc3[n+]2C)cc1	49*
C/C=C/c1cnc2c(c1)C(=O)N([C@H](C)CO)C[C@@H](C)[C@H](CN(C)C(=O)c1cccnc1)O2	2
CCCCOc1ccc(S(=O)(=O)Nc2ccc(NC(C)=O)cc2)cc1	-205
COc1ccccc1-c1ccc2c(c1)O[C@H](CN(C)C(=O)Nc1ccccc1)[C@@H](C)CN([C@@H](C)CO)S2(=O)=O	-32
Cc1ccc(C2CN(C)C3(C(=O)Nc4ccccc43)C23COc2ccccc2C3=O)cc1 (stereo not drawn)	-295
CCC(=O)Nc1ccc2c(c1)C(=O)N(C)C[C@H](OC)[C@H](C)CN(C(C)=O)[C@H](C)CO2	2
C[C@@H]1CN([C@@H](C)CO)C(=O)c2cc(C#CC3CC3)cnc2O[C@@H]1CN(C)Cc1ccncc1	1
C[C@H](CO)N1C[C@H](C)[C@H](CN(C)Cc2cncnc2)Oc2cc(C#C[C@@H](C)O)ccc2S1(=O)=O	3
C/C=C/c1ccc2c(c1)O[C@H](CN(C)C(=O)c1cccnc1)[C@@H](C)CN([C@H](C)CO)S2(=O)=O	-5
COc1ccc(C(=O)C2CCCN(Cc3cccn3-c3ccccn3)C2)c(OC)c1 (stereo not drawn)	60*
CCCNC(=O)N1[C@@H]2CN(C(=O)c3ccccc3)c3ccccc3[C@@H]2[C@@H]1CO	36*
COc1ccc(-c2cnc3c(c2)C(=O)N([C@H](C)CO)C[C@H](C)[C@@H](CN(C)Cc2ccccn2)O3)cc1	-3
C/C=C/c1ccc2c(c1)O[C@@H](CN(C)C(=O)c1ccc3c(c1)OCO3)[C@@H](C)CN([C@@H](C)CO)S2(=O)=O	-1
CCCNC(=O)N(C)C[C@@H]1Oc2ncc(C#C[C@@H](C)O)cc2C(=O)N([C@H](C)CO)C[C@H]1C	3
CO[C@@H]1CN(C)C(=O)c2cc(NC(=O)C3CCOCC3)ccc2OC[C@@H](C)N(C)C[C@@H]1C	-2
COCC#Cc1ccc2c(c1)O[C@H](CN(C)C(C)=O)[C@@H](C)CN([C@@H](C)CO)S2(=O)=O	-2
CC(=O)C1=C(c2ccc(Br)cc2)C(=O)c2ccccc2C1=O	76*
SMILES	miR122 inh
CC(=O)Nc1ccc(S(=O)(=O)NCCc2ccc(S(N)(=O)=O)cc2)cc1	-226
C[C@@H]1CN([C@H](C)CO)C(=O)c2cccc(N(C)C)c2O[C@H]1CN(C)C(=O)Nc1ccccc1	-124
C[C@H](CO)N1C[C@H](C)[C@H](CN(C)S(=O)(=O)c2cccc(F)c2)Oc2ncc(C#CC3(O)CCCC3)cc2C1=O	7
COc1cccc(-c2cnc3c(c2)C(=O)N([C@H](C)CO)C[C@@H](C)[C@@H](CN(C)Cc2cccnc2)O3)c1	2
C[C@H](O)C#Cc1ccc2c(c1)O[C@@H](CN(C)C)[C@H](C)CN([C@@H](C)CO)S2(=O)=O	0
C[C@@H]1CN([C@H](C)CO)S(=O)(=O)c2ccc(-c3cncnc3)cc2O[C@@H]1CN(C)Cc1ccccc1	-3
CCCN(C)C[C@H]1Oc2cc(Br)ccc2S(=O)(=O)N([C@H](C)CO)C[C@H]1C	-1
O=[N+]([O-])c1ccc(/C=N/n2cnc3ccccc32)s1	48*
C[C@@H]1CN([C@@H](C)CO)C(=O)c2cc(-c3ccc(F)cc3)cnc2O[C@@H]1CN(C)C(=O)c1cccnc1	3
C[C@@H]1CN([C@@H](C)CO)C(=O)Cc2cc(NC(=O)Nc3ccc(C(F)(F)F)cc3)ccc2O[C@H]1CN(C)Cc1ccc(Oc2ccccc2)cc1	35*
CO[C@H]1CN(C)C(=O)c2ccc(NC(=O)Nc3cccc(F)c3)cc2OC[C@@H](C)N(C)C[C@@H]1C	-2
C/C=C/c1cnc2c(c1)C(=O)N([C@@H](C)CO)C[C@H](C)[C@@H](CN(C)C(=O)Cc1cccnc1)O2	-3
COc1cccc(-c2cnc3c(c2)C(=O)N([C@H](C)CO)C[C@H](C)[C@@H](CN(C)C(=O)Nc2ccccc2F)O3)c1	7
COc1cccc(C#Cc2cnc3c(c2)C(=O)N([C@@H](C)CO)C[C@@H](C)[C@H](CN(C)C(=O)C2CCCCC2)O3)c1	5
COC(=O)C[C@@H]1CC[C@@H]2[C@@H](COc3ccc(NS(=O)(=O)c4ccccc4F)cc3C(=O)N2C)O1	42*
C[C@H](CO)N1C[C@H](C)[C@H](CN(C)S(=O)(=O)c2cccc(F)c2)Oc2ncc(-c3ccc(F)cc3)cc2C1=O	6
C[C@@H]1CN([C@H](C)CO)C(=O)c2cc(C#CC3(O)CCCC3)cnc2O[C@H]1CN(C)Cc1cncnc1	3
COc1cccc(C(=O)N2C[C@H]3[C@@H](c4ccccc42)[C@@H](CO)N3C(=O)c2ccc(F)cc2)c1	-229
C[C@@H]1CN([C@@H](C)CO)C(=O)c2cc(-c3ccc(C#N)cc3)cnc2O[C@@H]1CN(C)CC1CCOCC1	7
CC(C)NC(=O)N(C)C[C@H]1Oc2ncc(C3=CCCCC3)cc2C(=O)N([C@H](C)CO)C[C@@H]1C	-6
Cc1cc(C(=O)Nc2ccc3c(c2)C(=O)N(C)[C@@H]2CC[C@@H](CC(=O)N[C@H](C)c4ccccc4)O[C@H]2CO3)no1	33*
C[C@H](CO)N1C[C@H](C)[C@H](CN(C)CC2CCCC2)Oc2ncc(C#Cc3cccc(F)c3)cc2C1=O	4
C[C@H](CO)N1C[C@H](C)[C@H](CN(C)C(=O)C2CCCCC2)Oc2ncc(-c3ccccc3F)cc2C1=O	-1
C[C@@H]1CN([C@H](C)CO)C(=O)c2cc(-c3ccc(F)cc3)cnc2O[C@H]1CN(C)Cc1ccccn1	3
